Measured values taken from the OligoGym collection.
Also: reference of the scale not given here.

These sequences were tested against SLC25A3 (assay: pooled miR-30 sensor sort-seq; sequence = guide strand). Conditions: shRNA.
TTGTACAGTGCTTCAACAGTAC gave a sensor-assay potency score (higher = more potent) of 0.043. With TTTAAATCCAAGTCTCTTGAGG the sensor-assay potency score (higher = more potent) was -0.533. Sequence TATGGTATCTGTCTCATCCAGA has a sensor-assay potency score (higher = more potent) of 0.075. Sequence TAAGTGTAACTGAGAATCCGTT has a sensor-assay potency score (higher = more potent) of -0.605.

Each sequence was assayed against SLC25A41 in the same assay as above. Conditions: shRNA.
Work on TAGACCTGCATGTACACCTTGG yielded a sensor-assay potency score (higher = more potent) of -0.353. In the case of TTCAAGGTTGTTGTCATGCATG, the sensor-assay potency score (higher = more potent) is reported as -1.11. In the case of TACACCACATAGCTGATGCCAC, the sensor-assay potency score (higher = more potent) is reported as -0.548. TTGCACTGCTCGAATACGGAGA showed a sensor-assay potency score (higher = more potent) of -0.376. With ATACTCAGGAGCAATCTTGAGC the sensor-assay potency score (higher = more potent) was -0.858. TGCATGTACACCTTGGCTCTGT gave a sensor-assay potency score (higher = more potent) of -0.291. Sequence TAGAGCAAGTGTTCTGAGGTTC has a sensor-assay potency score (higher = more potent) of 0.286. For TTGGTGAAGTTCGTCTTGGAGG, the sensor-assay potency score (higher = more potent) was -1.22. TCTCGCTGCAAGATCTGCCTGG gave a sensor-assay potency score (higher = more potent) of -0.421. TAGACAGCCAGGTCGGTGCAGG was tested, and the sensor-assay potency score (higher = more potent) was -0.911. For TATTCCACAGAAGTAATTCTTG, the sensor-assay potency score (higher = more potent) was -0.218. In the case of TCCTGTGTCCAGTACCTGCTGT, the sensor-assay potency score (higher = more potent) is reported as -0.625.

Each sequence was assayed against SLC25A5 in the same assay as above. Conditions: shRNA.
With TGCAGTGTCATAGATACCGAAG the sensor-assay potency score (higher = more potent) was -1.43. In the case of TTTGTATTGCTTATCTGCAGTG, the sensor-assay potency score (higher = more potent) is reported as -0.375. TTGCAGTGTCATAGATACCGAA showed a sensor-assay potency score (higher = more potent) of -0.793. Work on TCTGCAGTGATCTGCTTGCTGG yielded a sensor-assay potency score (higher = more potent) of -0.995. With TTTGTAGATCTTAACCAGGCAG the sensor-assay potency score (higher = more potent) was -0.343. Work on TCACGAGCAATCTTCCGCCAGC yielded a sensor-assay potency score (higher = more potent) of -0.904. TTCTCTTGTCCACACCACCCAG showed a sensor-assay potency score (higher = more potent) of -1.25. For AGATTTGTAGATCTTAACCAGG, the sensor-assay potency score (higher = more potent) was -1.69. For TTATCTTTGAAGGCGAAGTTAA, the sensor-assay potency score (higher = more potent) was -1.05. With TTGCTTATCTGCAGTGATCTGC the sensor-assay potency score (higher = more potent) was -0.049. TACAAGACAAGCACAAAAGCAC was tested, and the sensor-assay potency score (higher = more potent) was 0.0644. In the case of TATCTGATGACATTGGCCAGGT, the sensor-assay potency score (higher = more potent) is reported as 0.271. TTATCTGCAGTGATCTGCTTGC gave a sensor-assay potency score (higher = more potent) of 0.187. Sequence TCTCTTGTCCACACCACCCAGG has a sensor-assay potency score (higher = more potent) of -0.852. Work on TTGTATTTATCTTTGAAGGCGA yielded a sensor-assay potency score (higher = more potent) of -0.168. Work on ATGGATAGGAAGTCAACCCGGC yielded a sensor-assay potency score (higher = more potent) of -0.119. TTCATCACGAGCAATCTTCCGC was tested, and the sensor-assay potency score (higher = more potent) was -0.132. Sequence TCGGTAGATGATAATACCCTGC has a sensor-assay potency score (higher = more potent) of -0.461. With TTGTAGATCTTAACCAGGCAGT the sensor-assay potency score (higher = more potent) was -0.456. Sequence TATAATGCCTTTGTATTGCTTA has a sensor-assay potency score (higher = more potent) of 0.347. In the case of TTGTATTGCTTATCTGCAGTGA, the sensor-assay potency score (higher = more potent) is reported as -0.0407. In the case of TGCCTTTGTATTGCTTATCTGC, the sensor-assay potency score (higher = more potent) is reported as -0.404. TTGCTTCCCATTTTCAACCAGT was tested, and the sensor-assay potency score (higher = more potent) was -0.278. In the case of TTCATCATACAAGACAAGCACA, the sensor-assay potency score (higher = more potent) is reported as -1.02.
